# This is one part of a sample in which the strongest signals are shown more often than they occur.
# Legend:
# Test in all cases: glycan array binding signal (z-score within array); higher = stronger binding
# Details in all cases: glycan notation: IUPAC condensed, linker removed
# [1] = biological target: Fuc(a1-2)Gal(b1-3)[Fuc(a1-4)]GlcNAc
# Summary of the method: (§1)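 Glycan array binding is given as a within-array Z-score, which can be read as non-binding when negative. The arrays, 3228 of them, came from the Consortium for Functional Glycomics database and were retained only where the protein sequence was available. Z-scores were averaged across arrays of the same protein sequence at different concentrations or buffers and across linkers.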
# [2] = biological target: Fuc(a1-2)Gal(b1-4)Glc6S
# Summary of the method: as §1
# [3] = biological target: Fuc(a1-2)Gal(b1-4)[Fuc(a1-3)]GlcNAc(b1-3)Gal(b1-4)[Fuc(a1-3)]GlcNAc
# Summary of the method: as §1
# [4] = biological target: Fuc(a1-2)Gal6S(b1-4)Glc
# Summary of the method: as §1
# [5] = biological target: Fuc(a1-2)[GalNAc(b1-3)]Gal
# Summary of the method: as §1
# [6] = biological target: Fuc(a1-3)[Gal(b1-4)]Glc6S
# Summary of the method: as §1
# [7] = biological target: Fuc(a1-3)[Gal(b1-4)]GlcNAc(b1-3)GalNAc
# Summary of the method: as §1
# [8] = biological target: Fuc(a1-3)[Gal3S(b1-4)]GlcNAc6S
# Summary of the method: as §1
# [9] = biological target: Gal(a1-2)Gal
# Summary of the method: as §1
# [10] = biological target: Gal(a1-3)Gal
# Summary of the method: as §1
# [11] = biological target: Gal(a1-3)Gal(b1-4)GlcNAc(b1-3)GalNAc
# Summary of the method: as §1
# [12] = biological target: Gal(a1-4)Gal(b1-4)GlcNAc(b1-2)Man(a1-3)[Gal(a1-4)Gal(b1-4)GlcNAc(b1-2)Man(a1-6)]Man(b1-4)GlcNAc(b1-4)GlcNAc
# Summary of the method: as §1
# [13] = biological target: Gal(a1-6)Glc
# Summary of the method: as §1
# [14] = biological target: Gal(b1-4)GlcNAc(b1-2)Man(a1-6)[Man(a1-3)]Man(b1-4)GlcNAc(b1-4)GlcNAc
# Summary of the method: as §1
# [15] = biological target: Gal(b1-4)GlcNAc(b1-3)Gal(b1-4)GlcNAc
# Summary of the method: as §1
# [16] = biological target: Gal(b1-4)GlcNAc(b1-3)[Gal(b1-4)GlcNAc(b1-6)]GalNAc
# Summary of the method: as §1
# [17] = biological target: Gal(b1-4)GlcNAc(b1-6)GalNAc
# Summary of the method: as §1
# [18] = biological target: GalNAc(b1-3)Gal
# Summary of the method: as §1
# [19] = biological target: GalNAc(b1-3)Gal(a1-4)Gal(b1-4)GlcNAc(b1-3)Gal(b1-4)Glc
# Summary of the method: as §1
# [20] = biological target: GlcNAc(b1-2)[GlcNAc(b1-4)]Man(a1-3)[GlcNAc(b1-2)Man(a1-6)]Man(b1-4)GlcNAc(b1-4)GlcNAc
# Summary of the method: as §1
# [21] = biological target: GlcNAc(b1-4)GlcNAc
# Summary of the method: as §1
# [22] = biological target: GlcNAc(b1-6)GalNAc
# Summary of the method: as §1
# [23] = biological target: Man(a1-2)Man(a1-3)Man
# Summary of the method: as §1
# [24] = biological target: Man(a1-2)Man(a1-3)[Man(a1-2)Man(a1-6)]Man(a1-6)[Man(a1-2)Man(a1-2)Man(a1-3)]Man
# Summary of the method: as §1
# [25] = biological target: Man(a1-3)[Man(a1-6)]Man(a1-6)[Man(a1-3)]Man(b1-4)GlcNAc(b1-4)GlcNAc
# Summary of the method: as §1
# [26] = biological target: Neu5Ac(a2-3)Gal(b1-3)GlcNAc(b1-3)Gal(b1-3)GlcNAc
# Summary of the method: as §1
# [27] = biological target: Neu5Ac(a2-3)Gal(b1-3)[Fuc(a1-4)]GlcNAc(b1-3)Gal(b1-3)[Fuc(a1-4)]GlcNAc
# Summary of the method: as §1
# [28] = biological target: Neu5Ac(a2-3)Gal(b1-3)[Neu5Ac(a2-3)Gal(b1-4)]GlcNAc
# Summary of the method: as §1
# [29] = biological target: Neu5Ac(a2-3)Gal(b1-4)GlcNAc(b1-6)[Gal(b1-3)]GalNAc
# Summary of the method: as §1
# [30] = biological target: Neu5Ac(a2-3)Gal(b1-4)[Fuc(a1-3)]GlcNAc(b1-3)GalNAc
# Summary of the method: as §1
binder,measurement,setting,value
"cupB6 (Pseudomonas aeruginosa), Q02SP7 (protein) MSMRLFPGRVSLRRRPGAQARQALVLGLCCLTGGQAWALNEVALNCSFGNGKGLPWRVVNELTSGTAKGTVLFARPVSLFLSYKPQASQEAHELVLGGNWSGVGYPGPYGTVASDVKGIGYRISVDAQDGVKRVIPVDNQPHALDKRVTSFSGSTTSDYLQELVLTVDPGELPAGDLKVTSVSGSATLNLWAVDRLKGEASIGSVLAVPADNYPTGVCRKPYSLIGPASIAIGGGPPPPPIPKKCKVEVGREINVKLGSVALKNFPRVNDTSTERSFDISLSECAALAKPEIAFRDKYVSAQQADPTILSLKSGGAAGFGIVVKNGLDQQRIRFDGTPYPMRRVGDSADLPLSAAYIRIGAEGELKAGVADGAAEFTFTFP",glycan array binding signal (z-score),[1],19.6
same,glycan array binding signal (z-score),[2],0.336
same,glycan array binding signal (z-score),[3],0.023
same,glycan array binding signal (z-score),[4],0.068
same,glycan array binding signal (z-score),[5],-0.269
same,glycan array binding signal (z-score),[6],-0.171
same,glycan array binding signal (z-score),[7],0.027
same,glycan array binding signal (z-score),[8],0.36
same,glycan array binding signal (z-score),[9],-0.079
same,glycan array binding signal (z-score),[10],-0.05
same,glycan array binding signal (z-score),[11],0.099
same,glycan array binding signal (z-score),[12],0.472
same,glycan array binding signal (z-score),[13],-0.09
same,glycan array binding signal (z-score),[14],0.004
same,glycan array binding signal (z-score),[15],-0.185
same,glycan array binding signal (z-score),[16],-0.207
same,glycan array binding signal (z-score),[17],-0.128
same,glycan array binding signal (z-score),[18],0.216
same,glycan array binding signal (z-score),[19],-0.12
same,glycan array binding signal (z-score),[20],-0.121
same,glycan array binding signal (z-score),[21],-0.037
same,glycan array binding signal (z-score),[22],-0.194
same,glycan array binding signal (z-score),[23],0.328
same,glycan array binding signal (z-score),[24],0.065
same,glycan array binding signal (z-score),[25],-0.11
same,glycan array binding signal (z-score),[26],0.048
same,glycan array binding signal (z-score),[27],0.124
same,glycan array binding signal (z-score),[28],-0.26
same,glycan array binding signal (z-score),[29],-0.006
same,glycan array binding signal (z-score),[30],0.376
